Test results: PubChem BioAssay AID2544 (Sanford-Burnham Center for Chemical Genomics, 2010)
Hit rate of the full screen: of about 330,000 compounds, about 390 (0.12%) were called active. The sample as a whole holds a higher share of actives than the screen did. Values without a mark were called inactive.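 Rule for the calls: active = inhibition reaching a set limit with compound at 10 µM in the primary screen (cut at about 35% in these data); inactive = the rest.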

Each compound was assayed against Intestinal-type alkaline phosphatase (Homo sapiens) (UniProt P09923) (assay: blockers of intestinal alkaline phosphatase activity – biochemical, luminescence, uHTS, primary screen (AID 2544;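 note: plate controls were DMSO wells with enzyme for no effect and no-enzyme buffer wells for full effect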)). Conditions: purified IAP, CDP-Star luminescence, 30 min; at 10 µM; active compounds read high.
Chain of Intestinal-type alkaline phosphatase (Homo sapiens) (P09923 whole entry, looked up): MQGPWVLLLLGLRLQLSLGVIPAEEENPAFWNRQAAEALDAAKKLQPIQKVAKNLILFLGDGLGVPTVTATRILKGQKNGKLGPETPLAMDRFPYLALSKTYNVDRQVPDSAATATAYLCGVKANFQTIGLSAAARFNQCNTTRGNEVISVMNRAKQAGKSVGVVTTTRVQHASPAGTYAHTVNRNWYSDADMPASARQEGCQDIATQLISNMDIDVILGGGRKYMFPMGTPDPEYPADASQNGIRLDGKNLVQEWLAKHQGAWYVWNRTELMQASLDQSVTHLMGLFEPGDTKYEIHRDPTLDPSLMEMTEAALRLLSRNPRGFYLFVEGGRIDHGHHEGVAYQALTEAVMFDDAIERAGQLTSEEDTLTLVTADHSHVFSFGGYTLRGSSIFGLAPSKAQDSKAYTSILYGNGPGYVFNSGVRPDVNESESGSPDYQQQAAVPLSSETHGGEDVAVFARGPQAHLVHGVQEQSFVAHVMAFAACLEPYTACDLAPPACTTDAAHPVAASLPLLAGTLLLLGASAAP

Structure (SMILES) | inhibition
COC(=O)CSc1nnc(NC(=O)CCc2ccccc2)s1 | -5.1%
CC(Sc1cccc[n+]1[O-])C(=O)Nc1cccc(S(=O)(=O)N2CCOCC2)c1 (configuration not stated) | -16.4%
Cn1cnnc1Sc1ccc(S(C)(=O)=O)cc1[N+](=O)[O-] | -11.6%
O=C(CN1CCC(NC(=O)C2CC2)CC1)Nc1ccccc1[N+](=O)[O-] | 1.9%
CC(C)(C)c1ccc(SCCc2ccncc2)cc1 | -36.5%
COc1ccccc1C(CNC(=O)c1ccc(C)c(S(=O)(=O)N2CCCCC2)c1)N(C)C (configuration not stated) | -3.4%
O=C(NCCCc1ccccc1)C1CCC(CNc2c(N3CCCCC3)c(=O)c2=O)CC1 (configuration not stated) | -6.9%
CCCCc1ccc(NC(=S)N2CCCC(CO)C2)cc1 (configuration not stated) | 7.5%
COc1ccc(/C=C2\N=C3CCCN3C2=O)cc1 | 7.3%
CCN(C(=O)COC(=O)c1cc(S(=O)(=O)N2CCc3ccccc32)ccc1OC)C1CCS(=O)(=O)C1 (configuration not stated) | 8.6%
CC1(C)NC(=O)N(CCCCSc2ccc(Cl)cc2)C1=O | -0.2%
COc1ccc(C2=Nc3cc(C)ccc3OC2)cc1 | 41.5% (active)
CCOC(=O)COc1cc(OCC(=O)OCC)c2c(=O)cc(-c3ccccc3)oc2c1 | -22.1%
Cc1ccccc1N1CC(C(=O)Nc2nnc(SCCC3OCCO3)s2)CC1=O (configuration not stated) | 18.3%
CC(C)(C)OC(=O)N1CCC(NC(=O)c2[nH]cnc2C(=O)N[C@@H](Cc2ccccc2)C(=O)OCc2ccccc2)CC1 | -35.2%
Cc1ccc(CNC(=O)c2cc(-c3ccccc3C)n(CC3CC(c4cccc([N+](=O)[O-])c4)=NO3)n2)cc1 (configuration not stated) | 17%
CCN(Cc1ccccc1)S(=O)(=O)c1cc(C(=O)O)ccc1OC | -17.1%
COc1nnc(-c2ccc(C)c(S(=O)(=O)N(C)C)c2)c2ccccc12 | 1.6%
COc1ccc([N+](=O)[O-])cc1C1NN=C(c2cccc3ccccc23)S1 (configuration not stated) | -10.4%
CN(C(=O)CSc1cccc[n+]1[O-])C1CCCCC1 | 2.3%
Cc1cccn2c(=O)nc(SCC(=O)NCc3ccccc3Cl)nc12 | -1.6%
N#C/C(=C\c1ccc(O)c(O)c1)C(=O)NCc1ccccc1 | 37.4% (active)
CCOC(=O)C1CCN(Cc2coc3ccc(Cl)cc3c2=O)CC1 | -6.6%

Structure (SMILES) | inhibition
CCOC(=O)N1CCN(S(=O)(=O)c2cc3c(cc2C)NC(=O)CO3)CC1 | -3.7%
Cc1cc(NC(=O)C(C)N2C(=O)c3ccccc3S2(=O)=O)no1 (configuration not stated) | -15.1%
COC(=O)C(C)Sc1ccc2nnc(-c3cccc(F)c3)n2n1 (configuration not stated) | -8.4%
NC(=O)c1nsc(C(=O)N(CC(=O)NCc2ccc(F)cc2)Cc2ccco2)c1N | -10.8%
COc1ccc(CNC(=O)CSc2n[nH]c(N)n2)cc1OC | 5.7%
Cc1cc(Cl)c2oc(C(=O)N3CCC(O)(c4ccccc4)CC3)c(C)c2c1 | -10.6%
COc1ccc(C(C(=O)NC(C)(C)C)N(C(=O)Cn2nnc3ccccc32)c2ccc(C(C)=O)cc2)cc1O (configuration not stated) | -15.8%
CCN(C(=O)COC(=O)Cc1c(F)cccc1Cl)c1c(N)n(Cc2ccccc2)c(=O)[nH]c1=O | -9.2%
Cc1ccc(Cn2c(=N)c(S(=O)(=O)c3ccc(C)cc3)cc3c(=O)n4ccccc4nc32)cc1 | -7.4%
Cn1c(=O)c2sccc2n(Cc2ccc(Br)cc2)c1=O | 38.1% (active)
O=C(CNC(=O)c1n[nH]c2ccccc12)Nc1cc(Cl)ccc1Cl | -16.2%
O=S(=O)(c1ccc(F)cc1)n1ccc(-c2cnc(-c3ccccc3)s2)n1 | 5.2%
Cc1cccc(C(=O)Nc2ccc(C(=O)/C=C/c3cccs3)cc2)c1 | -7.8%
O=C(/C=C/c1cccc(C(F)(F)F)c1)N1CCN(c2ccccn2)CC1 | -1.3%
Cc1cc(C)nc(SCc2nnc(SCC(=O)OC3CCCCC3)o2)n1 | -7.3%
Cc1c(C(=O)NNC(=O)c2ccncc2)oc2ccccc12 | -50.2%
CCc1cc2c(=O)c(-c3ccon3)c(N)oc2cc1OC | 6.6%
CCOC(=O)c1cn[nH]c1NC(=S)Nc1ccccc1 | 60.8% (active)
CCOc1ccccc1NC(=S)N1CCN(c2cccc(C)c2C)CC1 | -5.2%
CCCc1ccc(C(=O)[C@@H]2[C@@H](C(C)=O)N3c4ccc(F)cc4C=C[C@@H]3[C@@]23C(=O)Nc2ccccc23)cc1 | 0%
Cc1ccc(C(=O)NNC2=Nc3cc([N+](=O)[O-])ccc3OC2)cc1 | -72.1%
O=C(CCN1C(=O)c2ccccc2C1=O)NCCN1CCOCC1 | -14.9%
COCCNC(=O)/C(C#N)=C/c1cccc(OCc2ccccc2)c1 | 1.1%

Structure (SMILES) | inhibition
CCN(CC(=O)Nc1ccc2c(c1)OCCO2)Cc1cc(=O)oc2cc(C)c(C)cc12 | 5%
O=C(COC(=O)Cc1c[nH]c2ccccc12)NCCc1ccccc1 | 14.4%
COc1ccc(-c2nc3cc(C)ccn3c2NC2CCCCC2)cc1SC1CCCCC1 | 18.9%
CC(NCCc1ccc(S(N)(=O)=O)cc1)C(=O)NCc1ccccc1 (configuration not stated) | 8.3%
Cc1c(NC(=O)CN2C(=O)C(=O)N(Cc3ccccc3)C2=O)c(=O)n(-c2ccccc2)n1C | 8.1%
COC(=O)NNC(=O)C1CCC(C)CC1 (configuration not stated) | -0.3%
CC(C)(C)C(=O)N(Cc1ccccc1)c1ccccn1 | -10.9%
O=C(NC1=NCCS1)[C@H](Cc1ccccc1)N1C(=O)c2ccccc2C1=O | 4.4%
Cc1cc(C)nc(-n2ncc3c2CC(c2ccc(C(C)C)cc2)CC3=O)n1 (configuration not stated) | 3.4%
COc1ccccc1C1CCN(C(=S)Nc2ccc(Br)cc2)CC1 | 5.9%
Cc1c(C=O)c2ccccn2c1C(=O)c1ccncc1 | 35.9% (active)
CCOc1nnc(C)c2c(C)n(-c3cccc(Cl)c3)nc12 | -4.1%
O=C(c1cccs1)N1CCC(c2nc3ccccc3s2)CC1 | 22.5%
COc1cccc(CN(C)CC2CCCN(CCc3ccc(Cl)cc3)C2)c1OC (configuration not stated) | -36.9%
COc1ccccc1C(=O)NCCC(=O)NN1C(=O)NC2(CCCCC2)C1=O | 14.4%
CSC1=NC2(C)CCCCC2C12C=CC(=O)C=C2 (configuration not stated) | 12.2%
O=C(O)C1=CCCN(CCON=C(c2ccccc2)c2ccccc2)C1 | -0.4%
Cc1cc(N)n2nc(-c3ccc(C(C)(C)C)cc3)cc2n1 | -9%
CC[C@]1(c2ccccc2OC)C(=O)N(C(=O)OC)N1C(=O)OC | 8.5%
c1ccc(CSCCc2ccncc2)cc1 | 39.6% (active)
O=C(NCCCN1CCCCC1)C1CC(=O)N(CCc2ccccc2)C1 (configuration not stated) | -4.4%
Cc1ccc(Cl)c(OCC(=O)N2CCc3ccccc3C2)c1 | -20.2%
Cc1ccc(C(=O)N(CC(=O)NC2CCCC2)c2ccc(F)cc2)s1 | -20.5%

Structure (SMILES) | inhibition
Cc1c(Cl)cccc1NC(=O)[C@@]1(CC(=O)O)CC(/C=C/c2ccccc2)=NO1 | 11%
COc1cc([N+](=O)[O-])ccc1NC(=S)N1CCN(c2ccccn2)CC1 | 6.4%
CN1/C(=c2/s/c(=C3/C(=O)N(c4ccccc4)NC3=Nc3ccccc3)n(C)c2=O)C(C)(C)c2ccccc21 | 35% (active)
O=C(CCCl)Nc1ccc(S(=O)(=O)NCc2ccco2)cc1 | 7.1%
COc1ccc(Cl)cc1-n1c(=S)sc2c(=O)n(-c3ccc(F)cc3)c(SCC(=O)O)nc21 | 10.8%
CC#CC[N+](C)(C)CCCCCC | 6.2%
Cc1ccc(NC(=O)COC(=O)C2C3CC4OC(=O)C2C4C3)cc1Cl (configuration not stated) | 5.1%
Cc1cccc(-n2c(O)c(C=Nc3ccccc3N)c(=O)[nH]c2=O)c1 | 14.1%
CN(C)/C=C1\C=C(c2ccccc2)OC1=O | 0.7%
CCC(C)C(=O)Nc1ccccc1N1CCN(c2ccc(F)cc2)CC1 (configuration not stated) | 42.4% (active)
CS(=O)(=O)Nc1ccccc1C(=O)OCC(=O)NC1CC1 | -0.7%
NC(N)=Nc1nc2ccc(Br)cc2c(=O)[nH]1 | -7.7%
Cc1ccc(C(C)(C)C)c(OCCCCN2CCCC2)c1 | 10.8%
CS(=O)(=O)c1sc(C(=O)NC(=S)Nc2ccc(OC(F)(F)F)cc2)c2c1C=CCC2 | -34.5%
COc1ccc(Nc2cc(=O)n(-c3ccccc3)c3c2c(=O)n(C)c(=O)n3C)cc1 | 3.3%
COc1cccc(CNS(=O)(=O)c2ccc3c(c2)N(C(C)=O)CCS3)c1 | 38.6% (active)
COc1ccc2c(c1OC)C(=O)N(c1ncn[nH]1)C2 | 39.6% (active)
COc1ccc(CCOC2OC(CO)C(OC(=O)/C=C/c3ccc(O)c(OC)c3)C(O[C@H]3O[C@@H](C)[C@H](O)[C@@H](O)[C@H]3O)C2O)cc1O (some centres not stated) | 4.7%
Cn1c(SCc2nc3ccccc3s2)nnc1-c1ccc2c(c1)OCO2 | 16.7%
CN1C=CC=C/C1=C1\SC(=S)N(Cc2ccccc2)C1=O | -4.6%
O=C1CN(C(=O)COC(=O)c2cnc(Cl)c(Cl)c2)c2ccccc2N1 | 6.4%
Cc1cc(C(F)F)nn1CC(=O)NC1CCCCCC1 | 14%
c1ccc(-c2nnc3n2NC(c2ccc4c(c2)OCO4)S3)cc1 (configuration not stated) | -10.6%
